Measurements reported in PubChem BioAssay (NCI).
About 79,000 compounds went through this panel and 15% of them were active in at least one assay; those are over-represented in the sample as a whole. A number with no mark means an inactive call. The source made the active and inactive calls. Rule as the data show it: active = growth inhibition above about 70%; inactive = the rest.

What was measured:
[1] = NCI Yeast Anticancer Drug Screen. Data for the rad50 strain (AID 155);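 also: 0% = growth of vehicle-only cultures of the same strain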; settings: S. cerevisiae rad50 strain growth inhibition, stronger effect = higher value
In short: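 Relative growth inhibition (compound vs vehicle) was measured in yeast with a defined repair-gene alteration.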

[2] = NCI Yeast Anticancer Drug Screen. Data for the mec2-1 strain (AID 157); settings: S. cerevisiae mec2-1 strain, stronger effect = higher value
In short: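 Using mec2-1 yeast: add compound, measure growth, express inhibition versus vehicle-treated cultures.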

[3] = NCI Yeast Anticancer Drug Screen. Data for the sgs1 mgt1 strain (AID 161);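 also: 0% = growth of cultures given vehicle only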; settings: S. cerevisiae sgs1 mgt1 strain, stronger effect = higher value
In short: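 This yeast growth screen uses a strain with defined DNA-repair lesions; compound-treated growth is compared with vehicle-treated growth.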

[4] = NCI Yeast Anticancer Drug Screen. Data for the cln2 rad14 strain (AID 165);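 also: 0% = growth equal to vehicle treated cultures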; settings: S. cerevisiae cln2 rad14 strain, stronger effect = higher value
In short: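 Yeast strain cln2 rad14, bearing defects in cell cycle control and DNA repair, serves as the test system; values reflect growth inhibition compared with vehicle.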

[5] = NCI Yeast Anticancer Drug Screen. Data for the bub3 strain (AID 167); settings: S. cerevisiae bub3 mutant strain, stronger effect = higher value
In short: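 Screening used yeast with an engineered genetic alteration affecting cell cycle control. Compound-exposed cultures were compared with vehicle cultures, and reduced growth was taken as inhibition.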

[6] = NCI Yeast Anticancer Drug Screen. Data for the mlh1 rad18 strain (AID 175); settings: S. cerevisiae mlh1 rad18 strain growth inhibition, stronger effect = higher value
In short: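 Steps: expose repair-defective yeast to compound; measure growth; express inhibition against vehicle-treated controls.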

[7] = at 5.0 µM (retest, dose inferred, filed as 0.5)
[8] = at 50.0 µM (retest, dose inferred, filed as 5.0)

| SMILES | growth inhibition [1, 7] | growth inhibition [1, 8] | growth inhibition ([1]; at 50.0 µM) | growth inhibition [2, 7] | growth inhibition [2, 8] | growth inhibition ([2]; at 50.0 µM) | growth inhibition [3, 7] | growth inhibition [3, 8] | growth inhibition ([3]; at 50.0 µM) | growth inhibition [4, 7] | growth inhibition [4, 8] | growth inhibition ([4]; at 50.0 µM) | growth inhibition [5, 7] | growth inhibition [5, 8] | growth inhibition ([5]; at 50.0 µM) | growth inhibition [6, 7] | growth inhibition [6, 8] | growth inhibition ([6]; at 50.0 µM) |
| --- | --- | --- | --- | --- | --- | --- | --- | --- | --- | --- | --- | --- | --- | --- | --- | --- | --- | --- |
| S=C1NCCNC(=S)SS1 | 40% | 97% (active) | 93% (active) | 8% | 99% (active) | 77.6% (active) | 15% | 97% (active) | 48.5% | 7% | 98% (active) | 20.2% | 10% | 99% (active) | 98.8% (active) | 14% | 99% (active) | 44.5% |
| O=C(NNc1ccccc1)c1ccccc1Cl | -3% | 93% (active) | 97.5% (active) | 9% | 89% (active) | 92% (active) | 15% | 91% (active) | 96% (active) | -9% | 89% (active) | 93% (active) | -14% | 95% (active) | 95.7% (active) | 13% | 97% (active) | 95.6% (active) |
| c1ccc(-c2cc(Nc3ccc4c(c3)OCO4)c3cc(C4CCCCC4)ccc3n2)cc1 | 10% | 95% (active) | 79% (active) | 6% | 96% (active) | 83.9% (active) | 27% | 97% (active) | 96.7% (active) | -8% | 93% (active) | 60.4% | 4% | 96% (active) | 41.2% | 7% | 94% (active) | 98.2% (active) |
| CCCCC(CC)C(O)C(=O)O (stereo not given) | 2% | 30% | 46.8% | -1% | 27% | 45.7% | 4% | 4% | 40.4% | 6% | 32% | 26.6% | 1% | 26% | 33.9% | -2% | 31% | 54.4% |
| C/C(=N\NC(=S)N(C)C)c1cccnn1 | 95% (active) | 99% (active) | 84.8% (active) | 91% (active) | 99% (active) | 91.4% (active) | 92% (active) | 98% (active) | 87.3% (active) | 94% (active) | 95% (active) | 86.8% (active) | 95% (active) | 99% (active) | 89.5% (active) | 96% (active) | 99% (active) | 83.2% (active) |
| CCCCN(CCO)CCNc1ccc(C)c2sc3ccccc3c(=O)c12 | 17% | 99% (active) | 99.7% (active) | 14% | 99% (active) | 99.8% (active) | 29% | 100% (active) | 99.6% (active) | 17% | 99% (active) | 99.7% (active) | 24% | 99% (active) | 99.6% (active) | 22% | 99% (active) | 95.5% (active) |
| O=C1C=CC(=C(c2ccccc2)c2ccc(O)cc2)C=C1 | -5% | 75% (active) | 31.3% | -8% | 72% (active) | 80.3% (active) | -5% | -27% | 65.3% | -7% | 76% (active) | 27.6% | -8% | 92% (active) | 92.2% (active) | 2% | 86% (active) | 81% (active) |
| Clc1nssc1=Nc1nonc1-c1ccccc1 | 59% | 99% (active) | 88.7% (active) | 64% | 100% (active) | 91.2% (active) | 86% (active) | 100% (active) | 79.9% (active) | 68% | 96% (active) | 48.6% | 97% (active) | 99% (active) | 79.7% (active) | 49% | 98% (active) | 92.2% (active) |
| COc1ccc(/C=C/c2ccnc3ccccc23)cc1OC | 17% | 96% (active) | 86.4% (active) | 2% | 97% (active) | 90.9% (active) | 9% | 98% (active) | 87.9% (active) | 6% | 89% (active) | 83.7% (active) | -8% | 98% (active) | 82.5% (active) | 11% | 96% (active) | 84.9% (active) |
| C/C(=N\NC(=S)N1CCN(c2ccccc2)CC1)c1nccs1 | 28% | 96% (active) | 90.5% (active) | 56% | 98% (active) | 91.8% (active) | 33% | 99% (active) | 91.1% (active) | 22% | 98% (active) | 90.9% (active) | 63% | 99% (active) | 88.3% (active) | 34% | 97% (active) | 89.8% (active) |
| CCCCCCCCCCCCNCC#N | 8% | 18% | 89.9% (active) | 11% | 10% | 72.2% (active) | -2% | 17% | 85.1% (active) | 0% | 15% | 48.4% | 4% | 52% | 83.5% (active) | 5% | 29% | 93% (active) |
| COc1ccc(N)c([N+](=O)[O-])c1 | -5% | 13% | 41.8% | 1% | 23% | 58% | -2% | 12% | 69.5% | -1% | 10% | 39% | 2% | 30% | 48.9% | -4% | 31% | 27.9% |
| CCc1ccccc1SC(C)=O | 6% | 55% | 29.9% | 13% | 70% (active) | 62% | 3% | 42% | 44.5% | 11% | 69% | 59.9% | 7% | 77% (active) | 80.9% (active) | 1% | 60% | 65.3% |
| CC(=O)OCC(C(N)=O)(c1ccccc1)c1ccccc1 | -5% | 1% | -2.6% | -2% | 2% | -10% | -1% | -5% | 12.8% | -5% | -3% | 91.5% (active) | -7% | -1% | 2.8% | -6% | -6% | 11% |
| O=C(O)C(Cc1cc(I)c(O)c(I)c1)C1CCCCC1 (stereo not given) | 12% | 99% (active) | 99.2% (active) | 8% | 99% (active) | 99.2% (active) | 3% | 97% (active) | 99.3% (active) | 7% | 99% (active) | 99% (active) | -11% | 99% (active) | 99.3% (active) | 6% | 99% (active) | 98.8% (active) |
| Cc1[nH]n(C(N)=S)c(=O)c1N=Nc1ccc([N+](=O)[O-])cc1 | -19% | 35% | 91.5% (active) | -4% | 27% | 51.2% | -4% | 66% | 88.2% (active) | -13% | 33% | 7.5% | -12% | 54% | 51.8% | -6% | 48% | 93.4% (active) |
| CC(C)C(O)(C(=O)OCN1C(=O)C2C3C=CC(C2C1=O)C1C2C(=O)N(COC(=O)C(O)(C(C)C)C(C)O)C(=O)C2C31)C(C)O (stereo not given) | 0% | -7% | 28.5% | -2% | 11% | 52% | -7% | 17% | 37.9% | 0% | -2% | 18.1% | 5% | 9% | -2% | -3% | 2% | 30.6% |
| COC(=O)c1ccc(NCC2=C(Br)C(=O)C=CC2=O)cc1Cl | 43% | 98% (active) | 89.4% (active) | 35% | 98% (active) | 77.6% (active) | 35% | 98% (active) | 92.3% (active) | 43% | 98% (active) | 88.8% (active) | 44% | 98% (active) | 90.8% (active) | 37% | 97% (active) | 89.7% (active) |
| COc1ccc(/C=C/c2ccc3ccccc3n2)cc1OC | 3% | 97% (active) | 93.8% (active) | 8% | 98% (active) | 97% (active) | 3% | 93% (active) | 97.5% (active) | 1% | 96% (active) | 83.6% (active) | 10% | 98% (active) | 95.3% (active) | -1% | 97% (active) | 95.7% (active) |
| Cc1ccccc1N1C(=O)C(=O)c2cccc(C)c21 | 2% | 98% (active) | 99.2% (active) | 0% | 99% (active) | 99.5% (active) | 1% | 99% (active) | 99.7% (active) | 1% | 98% (active) | 97% (active) | 2% | 99% (active) | 99.8% (active) | 0% | 99% (active) | 83.1% (active) |
